Test results published in the supplement of paper PMC12282887.
± gives the standard deviation of the averaged measurements.

Legend:
Assay in all cases: promoter activity interaction Z-score (Lux/OD deviation from empty-vector control); higher = stronger promoter induction by the compound
[1] = system: E. coli BW25113 ompFp lux reporter
Summary of the method: (§1)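 Low-copy luxCDABE promoter reporters were carried by E. coli BW25113, either wild type or lacking one of three genes, grown in 40 µl LB Lennox in 384-well plates at 37°C. Each compound was run at four 1:2 dilutions in biological duplicates, with OD600 and luminescence read every 30 min for 12 h. Integration used 0–8 h for wild type and 1–9 h for deletion strains, and wells under 10% of the median growth value were removed. Luminescence normalised to growth was fitted against a control, and the Z-transformed residual is the score.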

[2] = system: E. coli BW25113 robp lux reporter
Summary of the method: as §1

[3] = system: E. coli BW25113 soxSp lux reporter
Summary of the method: as §1

[4] = system: E. coli BW25113 tolCp lux reporter
Summary of the method: as §1

[5] = 76.6 µg/ml, genetic background: wild type
[6] = 76.6 µg/ml, genetic background: ΔmarA
[7] = 76.6 µg/ml, genetic background: Δrob
[8] = 76.6 µg/ml, genetic background: ΔsoxS
[9] = 153.1 µg/ml, genetic background: wild type
[10] = 153.1 µg/ml, genetic background: ΔmarA
[11] = 153.1 µg/ml, genetic background: Δrob
[12] = 153.1 µg/ml, genetic background: ΔsoxS
[13] = 19.1 µg/ml, genetic background: wild type
[14] = 19.1 µg/ml, genetic background: ΔmarA
[15] = 19.1 µg/ml, genetic background: Δrob
[16] = 19.1 µg/ml, genetic background: ΔsoxS
[17] = 38.3 µg/ml, genetic background: wild type
[18] = 38.3 µg/ml, genetic background: ΔmarA
[19] = 38.3 µg/ml, genetic background: Δrob
[20] = 38.3 µg/ml, genetic background: ΔsoxS

Q: `Nc1ccc(C(=O)O)c(O)c1` [4-Aminosalicylic acid] was tested. Which “promoter activity interaction Z-score” value [1, 5] did it give?
A: Its value is -0.751 ± 0.39.

Q: What about the “promoter activity interaction Z-score” value [1, 6] of the same molecule?
A: The value was -0.414 ± 0.39.

Q: What about the “promoter activity interaction Z-score” value [1, 7] of the same molecule?
A: Its value is -0.49 ± 0.65.

Q: What about the “promoter activity interaction Z-score” value [1, 8] of the same molecule?
A: Its value is -0.5 ± 0.67.

Q: What about the “promoter activity interaction Z-score” value [1, 9] of the same molecule?
A: The value was -0.516 ± 0.52.

Q: And the “promoter activity interaction Z-score” value [1, 10]?
A: Its value is 0.0436 ± 0.35.

Q: And the “promoter activity interaction Z-score” value [1, 11]?
A: Its value is 0.0977 ± 1.

Q: What about the “promoter activity interaction Z-score” value [1, 12] of the same molecule?
A: Its value is 0.625 ± 1.1.

Q: What about the “promoter activity interaction Z-score” value [2, 13] of the same molecule?
A: Its value is -0.222 ± 0.014.

Q: And the “promoter activity interaction Z-score” value [2, 14]?
A: The value was -0.199 ± 0.69.

Q: What about the “promoter activity interaction Z-score” value [2, 15] of the same molecule?
A: The value was -0.314 ± 0.28.

Q: And the “promoter activity interaction Z-score” value [2, 16]?
A: Its value is -0.201 ± 0.76.

Q: What about the “promoter activity interaction Z-score” value [2, 17] of the same molecule?
A: Its value is -0.158 ± 0.15.

Q: What about the “promoter activity interaction Z-score” value [2, 18] of the same molecule?
A: The value was 0.308 ± 0.07.

Q: And the “promoter activity interaction Z-score” value [2, 19]?
A: The value was 0.333 ± 0.35.

Q: And the “promoter activity interaction Z-score” value [2, 20]?
A: Its value is 0.11 ± 0.31.

Q: And the “promoter activity interaction Z-score” value [2, 5]?
A: The value was -0.0528 ± 0.63.

Q: What about the “promoter activity interaction Z-score” value [2, 6] of the same molecule?
A: Its value is -0.845 ± 0.11.

Q: And the “promoter activity interaction Z-score” value [2, 7]?
A: The value was -0.29 ± 0.49.

Q: And the “promoter activity interaction Z-score” value [2, 8]?
A: Its value is -0.381 ± 0.64.

Q: What about the “promoter activity interaction Z-score” value [2, 9] of the same molecule?
A: The value was -0.356 ± 0.24.

Q: What about the “promoter activity interaction Z-score” value [2, 10] of the same molecule?
A: The value was 0.439 ± 0.5.

Q: What about the “promoter activity interaction Z-score” value [2, 11] of the same molecule?
A: The value was -0.252 ± 0.99.

Q: And the “promoter activity interaction Z-score” value [2, 12]?
A: Its value is 0.0401 ± 0.42.

Q: What about the “promoter activity interaction Z-score” value [3, 13] of the same molecule?
A: The value was 0.0858 ± 0.3.

Q: What about the “promoter activity interaction Z-score” value [3, 14] of the same molecule?
A: The value was 0.563 ± 0.097.

Q: And the “promoter activity interaction Z-score” value [3, 15]?
A: Its value is 0.674 ± 0.079.

Q: What about the “promoter activity interaction Z-score” value [3, 16] of the same molecule?
A: Its value is 0.458 ± 0.71.

Q: What about the “promoter activity interaction Z-score” value [3, 17] of the same molecule?
A: Its value is -0.0504 ± 0.074.

Q: What about the “promoter activity interaction Z-score” value [3, 18] of the same molecule?
A: Its value is 0.547 ± 0.088.

Q: And the “promoter activity interaction Z-score” value [3, 19]?
A: The value was 0.688 ± 0.15.

Q: What about the “promoter activity interaction Z-score” value [3, 20] of the same molecule?
A: Its value is 0.377 ± 0.54.

Q: And the “promoter activity interaction Z-score” value [3, 5]?
A: Its value is 0.102 ± 0.028.

Q: What about the “promoter activity interaction Z-score” value [3, 6] of the same molecule?
A: Its value is 0.199 ± 0.076.

Q: What about the “promoter activity interaction Z-score” value [3, 7] of the same molecule?
A: Its value is 0.581 ± 0.14.

Q: And the “promoter activity interaction Z-score” value [3, 8]?
A: Its value is 0.29 ± 0.88.

Q: And the “promoter activity interaction Z-score” value [3, 9]?
A: The value was -0.173 ± 0.12.

Q: What about the “promoter activity interaction Z-score” value [3, 10] of the same molecule?
A: Its value is 0.349 ± 0.045.

Q: And the “promoter activity interaction Z-score” value [3, 11]?
A: Its value is 0.403 ± 0.16.

Q: What about the “promoter activity interaction Z-score” value [3, 12] of the same molecule?
A: The value was 0.259 ± 0.95.

Q: What about the “promoter activity interaction Z-score” value [4, 13] of the same molecule?
A: The value was -0.487 ± 1.9.

Q: And the “promoter activity interaction Z-score” value [4, 14]?
A: Its value is -1.05 ± 0.26.

Q: What about the “promoter activity interaction Z-score” value [4, 15] of the same molecule?
A: Its value is 1.71 ± 2.

Q: And the “promoter activity interaction Z-score” value [4, 16]?
A: Its value is -0.0483 ± 0.2.

Q: What about the “promoter activity interaction Z-score” value [4, 17] of the same molecule?
A: Its value is -0.154 ± 1.3.

Q: And the “promoter activity interaction Z-score” value [4, 18]?
A: The value was -0.0748 ± 0.1.

Q: What about the “promoter activity interaction Z-score” value [4, 19] of the same molecule?
A: Its value is 0.149 ± 0.17.

Q: What about the “promoter activity interaction Z-score” value [4, 20] of the same molecule?
A: Its value is 0.687 ± 1.6.

Q: What about the “promoter activity interaction Z-score” value [4, 5] of the same molecule?
A: Its value is -0.119 ± 0.018.

Q: And the “promoter activity interaction Z-score” value [4, 6]?
A: The value was -0.241 ± 0.77.

Q: What about the “promoter activity interaction Z-score” value [4, 7] of the same molecule?
A: The value was 1.64 ± 0.41.

Q: And the “promoter activity interaction Z-score” value [4, 8]?
A: The value was -0.423 ± 0.15.

Q: What about the “promoter activity interaction Z-score” value [4, 9] of the same molecule?
A: Its value is 0.606 ± 0.32.

Q: And the “promoter activity interaction Z-score” value [4, 10]?
A: Its value is 0.0837 ± 0.18.

Q: What about the “promoter activity interaction Z-score” value [4, 11] of the same molecule?
A: Its value is 0.207 ± 0.77.

Q: What about the “promoter activity interaction Z-score” value [4, 12] of the same molecule?
A: Its value is 1.76 ± 0.4.
